From PubChem BioAssay (EPA / NIEHS)
Active and inactive are the calls of the source. How the source made its calls: active means hit-call score of the fitted dose curve at least 0.9, where 1 is the maximum; inactive means score below 0.9.

What was measured:
[1] = APR_HepG2_CellLoss_72hr: Apredica 72-hour HepG2 Assay for Cell Loss (AID 2282915); conditions: high-content imaging
In short: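 Cell number comes from Hoechst 33342-labelled nuclei, imaged at 20x after 3.7% formaldehyde fixation. Dosing was 0.39–200 uM, ten concentrations in duplicate, 0.5% DMSO final, for 72 h. Bidirectional fit relative to DMSO baseline.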

[2] = APR_HepG2_P-H2AX_72hr: Apredica 72-hour HepG2 Assay for H2AX Phosphorylation (AID 2282916); conditions: imaging, actives raise or lower the signal;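 further: phospho-histone H2A.x immunostain intensity per cell marking DNA damage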
In short: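 HepG2 cells treated 72 h at 0.39–200 uM, 0.5% DMSO final, duplicates. Formaldehyde-fixed, Triton-permeabilised, immunostained for phospho-H2A.x with Hoechst; fluorescence imaged at 20x, bidirectional fit versus DMSO.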

[3] = APR_HepG2_MitoMembPot_72hr: Apredica 72-hour HepG2 Assay for Mitochondrial Membrane Potential (AID 2282917); conditions: imaging, actives raise or lower the signal
In short: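 Membrane potential read by MitoTracker Red CMXRos (250 nM, 30 min, pre-fixation) fluorescence imaging of HepG2 after 72 hr exposure. Ten concentrations, 0.39–200 uM, duplicate wells, 0.5% DMSO; fitted in both directions against DMSO baseline.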

[4] = APR_HepG2_MitoticArrest_72hr: Apredica 72-hour HepG2 Assay for Mitotic Arrest (AID 2282918); conditions: high-content imaging, actives raise or lower the signal
In short: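 Using high-content imaging of fixed HepG2 cells, phospho-histone H3 signal was measured following a 72 hr incubation with ten-point compound dilutions up to 200 uM. DMSO served as the negative control and baseline for bidirectional curve fitting.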

[5] = APR_HepG2_MicrotubuleCSK_72hr: Apredica 72-hour HepG2 Assay for Microtubule CSK Stabilty (AID 2282919); conditions: HepG2 microtubule cytoskeleton, high-content imaging, actives raise or lower the signal
In short: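 Read-out is tubulin fluorescence intensity from high-content imaging of HepG2 cells, with nuclei identified by Hoechst 33342. Treatment lasts 72 h at 0.39–200 uM, and curves are fitted bidirectionally against the DMSO negative control.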

[6] = APR_HepG2_P-H2AX_24hr: Apredica 24-hour HepG2 Assay for H2AX Phosphorylation (AID 2282920); conditions: high-content imaging, actives raise or lower the signal
In short: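 Human HepG2 liver cells, treated 24 hr with test chemicals (0.39–200 uM, final DMSO 0.5% v/v), are fixed and co-stained for phospho-H2A.x and c-Jun with Hoechst. Imaged intensity is fitted in both directions against DMSO controls.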

[7] = APR_HepG2_StressKinase_72hr: Apredica 72-hour HepG2 Assay for Stress Kinase (AID 2282921); conditions: HepG2 stress kinase (phospho-c-Jun) imaging, actives raise or lower the signal
In short: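 HepG2 cells treated 72 hr with 0.39–200 uM compound, 0.5% v/v DMSO, duplicate wells. After formaldehyde fixation and Triton permeabilization, stained with anti-phospho-c-Jun (1:500) and Cy3 secondary, imaged at 20x. Fitted in both directions against DMSO.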

[8] = APR_HepG2_StressKinase_24hr: Apredica 24-hour HepG2 Assay for Stress Kinase (AID 2282922); conditions: HepG2 stress kinase (phospho-c-Jun) imaging, actives raise or lower the signal
In short: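 HepG2, 24 hr dosing, 0.39–200 uM in duplicate, 0.5% DMSO; formaldehyde fix (3.7%), 0.5% Triton X-100; anti-phospho-c-Jun + Cy3 secondary, Hoechst counterstain; ArrayScan imaging; bidirectional curve fit vs DMSO baseline.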

[9] = APR_HepG2_p53Act_72hr: Apredica 72-hour HepG2 Assay for p53 Activation (AID 2282923); conditions: high-content imaging, actives raise or lower the signal;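 further: average cellular p53 protein immunofluorescence intensity in HepG2 cells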
In short: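 HepG2 cells exposed 72 h to 0.39–200 uM in 0.5% DMSO, duplicates. Fixed, permeabilized cells immunostained for p53 (Cy5) with Hoechst; imaged at 20x, fluorescence analyzed bidirectionally against DMSO.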

[10] = APR_HepG2_NuclearSize_72hr: Apredica 72-hour HepG2 Assay for Nuclear Size (AID 2282925); conditions: high-content imaging, actives raise or lower the signal
In short: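 HepG2; cpd 0.39–200 uM, 10 conc, duplicate; 72 h; DMSO 0.5% v/v; fix 3.7% formaldehyde 30 min RT; Triton permeabilization; Hoechst 2 ug/mL; HCS imaging 20x; nuclear diameter; gain/loss fit vs DMSO.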

[11] = target: CCAAT/enhancer-binding protein beta (Homo sapiens) (UniProt P17676); assay: ATG_C_EBP_CIS: Attagene CIS-FACTORIAL HepG2 Assay for human CCAAT/Enhancer Binding Protein (C/EBP) beta (AID 2282927); conditions: HepG2 Attagene cis-factorial transcription factor reporter; actives raise or lower the signal
CCAAT/enhancer-binding protein beta (Homo sapiens), sequence (P17676 whole entry, looked up): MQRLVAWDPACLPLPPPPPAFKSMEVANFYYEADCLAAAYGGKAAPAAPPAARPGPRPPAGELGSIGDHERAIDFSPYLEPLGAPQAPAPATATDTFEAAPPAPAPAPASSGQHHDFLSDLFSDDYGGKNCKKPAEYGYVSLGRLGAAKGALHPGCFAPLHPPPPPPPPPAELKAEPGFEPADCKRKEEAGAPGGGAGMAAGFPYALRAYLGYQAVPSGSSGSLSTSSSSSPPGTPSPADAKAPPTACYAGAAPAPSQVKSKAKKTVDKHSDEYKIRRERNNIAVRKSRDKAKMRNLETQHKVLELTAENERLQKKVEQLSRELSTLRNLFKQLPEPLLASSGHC
In short: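 Changes in reporter mRNA, rather than exogenous chimeric receptor activity, reflect native C/EBP signalling in transfected HepG2 cells dosed for 24 h; transcripts are detected by RT-PCR and capillary electrophoresis.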

[12] = ATG_CMV_CIS: Attagene CIS-FACTORIAL HepG2 Assay for human CMV (Internal Marker) (AID 2282928); conditions: HepG2 CMV promoter reporter, transcription factor profiling; actives raise or lower the signal;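 further: endpoint acts as a background internal control marker rather than a target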
In short: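 HepG2 cells transiently transfected with multiple cis-regulated reporter units; 24 h compound exposure. Reporter mRNA quantified by RT-PCR, 6-FAM primer-extension labeling, HpaI digestion and capillary electrophoresis; bidirectional fitting against DMSO baseline.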

[13] = ATG_DR4_LXR_CIS: Attagene CIS-FACTORIAL HepG2 Assay for human Liver X Receptor (LXR), DR4 submotif (AID 2282929); conditions: HepG2 Attagene DR4 cis-reporter, mRNA transcription; actives raise or lower the signal
In short: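 After transient transfection with multiplexed cis-promoter reporter units, HepG2 cells received test chemicals for 24 h. Reporter mRNA induction, detected by fluorescence after RT-PCR and capillary electrophoresis, was scored relative to DMSO.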

[14] = target: Aryl hydrocarbon receptor (Homo sapiens) (UniProt P35869); assay: ATG_Ahr_CIS: Attagene CIS-FACTORIAL HepG2 Assay for human Aryl Hydrocarbon Receptor (Ahr) (AID 2282930); conditions: HepG2 AhR cis-factorial reporter transcription; actives raise or lower the signal
Aryl hydrocarbon receptor (Homo sapiens), sequence (P35869 whole entry, looked up): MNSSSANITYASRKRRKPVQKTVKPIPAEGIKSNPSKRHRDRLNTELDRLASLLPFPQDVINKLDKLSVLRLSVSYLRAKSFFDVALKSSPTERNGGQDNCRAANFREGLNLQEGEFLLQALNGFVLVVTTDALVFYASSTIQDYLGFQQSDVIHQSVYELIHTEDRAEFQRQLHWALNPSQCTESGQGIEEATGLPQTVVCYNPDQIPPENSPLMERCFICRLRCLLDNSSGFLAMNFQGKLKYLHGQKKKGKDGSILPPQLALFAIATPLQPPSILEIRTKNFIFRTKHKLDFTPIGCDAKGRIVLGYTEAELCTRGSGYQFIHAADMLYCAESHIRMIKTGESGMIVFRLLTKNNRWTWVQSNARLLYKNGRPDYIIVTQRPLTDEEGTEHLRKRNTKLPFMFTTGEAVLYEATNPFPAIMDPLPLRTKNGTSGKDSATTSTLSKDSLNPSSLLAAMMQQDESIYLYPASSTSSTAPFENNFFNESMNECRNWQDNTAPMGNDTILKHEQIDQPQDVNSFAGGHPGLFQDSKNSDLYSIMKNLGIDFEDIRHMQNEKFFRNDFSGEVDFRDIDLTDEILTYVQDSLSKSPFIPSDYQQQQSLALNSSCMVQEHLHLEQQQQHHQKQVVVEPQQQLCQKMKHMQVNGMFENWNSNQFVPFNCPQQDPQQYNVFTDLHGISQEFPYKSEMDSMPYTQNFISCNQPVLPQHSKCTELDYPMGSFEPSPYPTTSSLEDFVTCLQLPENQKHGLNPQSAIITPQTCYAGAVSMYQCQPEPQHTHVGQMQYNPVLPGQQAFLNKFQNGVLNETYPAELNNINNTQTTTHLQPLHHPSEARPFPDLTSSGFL
In short: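 HepG2, transient MRTU (cis) transfection, 24 h exposure. RNA → cDNA → PCR → 6-FAM primer extension → HpaI 2 h 37 C → CE. Fit: bidirectional, DMSO baseline.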

[15] = ATG_AP_1_CIS: Attagene CIS-FACTORIAL HepG2 Assay for human Activator Protein 1 (AP-1) (AID 2282931); conditions: HepG2 Attagene cis-factorial AP-1 reporter mRNA; actives raise or lower the signal
In short: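 After 24 h incubation with test chemical, RNA from transfected HepG2 cells was reverse-transcribed, amplified, fluorescently labelled and digested before capillary electrophoresis. Reporters were driven by cis-regulatory promoters; activity fitted bidirectionally versus DMSO.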

[16] = ATG_AP_2_CIS: Attagene CIS-FACTORIAL HepG2 Assay for human Activator Protein 2 (AP-2) (AID 2282932); conditions: HepG2 AP-2 cis-reporter, Attagene transcription factor profiling; actives raise or lower the signal
In short: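 HepG2, transient MRTU transfection, cis-regulated reporters; 24 h compound exposure; RNA isolated, RT-PCR, 6-FAM labelling, HpaI digest, CE fluorescence. DMSO = negative control/baseline, bidirectional fit.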

[17] = target: Retinoic acid receptor alpha (Homo sapiens) (UniProt P10276); assay: ATG_DR5_RAR_CIS: Attagene CIS-FACTORIAL HepG2 Assay for human Retinoic Acid Receptor Alpha (RARE), DR5 submotif (AID 2282934); conditions: HepG2 Attagene cis-factorial RARE DR5 reporter, mRNA; actives raise or lower the signal
Retinoic acid receptor alpha (Homo sapiens), sequence (P10276 whole entry, looked up): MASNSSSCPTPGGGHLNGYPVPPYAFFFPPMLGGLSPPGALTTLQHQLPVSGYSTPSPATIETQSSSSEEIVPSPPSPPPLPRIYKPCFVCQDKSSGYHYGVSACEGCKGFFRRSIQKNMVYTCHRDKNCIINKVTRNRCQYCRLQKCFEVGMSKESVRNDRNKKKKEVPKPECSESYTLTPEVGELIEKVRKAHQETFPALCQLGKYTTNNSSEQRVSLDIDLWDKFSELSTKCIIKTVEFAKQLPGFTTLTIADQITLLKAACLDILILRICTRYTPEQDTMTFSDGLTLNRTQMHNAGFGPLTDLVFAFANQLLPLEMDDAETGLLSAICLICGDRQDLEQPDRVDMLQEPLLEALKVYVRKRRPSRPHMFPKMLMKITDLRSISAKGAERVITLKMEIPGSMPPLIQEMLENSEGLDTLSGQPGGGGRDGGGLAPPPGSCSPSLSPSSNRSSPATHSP
In short: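 HepG2, transient cis-reporter transfection, 24 h exposure. mRNA readout: RT-PCR, FAM label, HpaI cut, capillary electrophoresis. DMSO baseline, gain/loss fitting.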

[18] = APR_HepG2_MitoMass_72hr: Apredica 72-hour HepG2 Assay for Mitochondrial Mass (AID 2282924); conditions: high-content imaging, actives raise or lower the signal;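 further: MitoTracker Red CMXRos stain intensity per cell imaged as mitochondrial mass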
In short: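 HepG2, 72 hr cmpd, 10 conc 0.39–200 uM in dup, DMSO 0.5% v/v. MitoTracker Red CMXRos 250 nM 30 min pre-fix; formaldehyde 3.7% fix 30 min RT. HCS imaging, gain/loss fit vs DMSO.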

[19] = ATG_CRE_CIS: Attagene CIS-FACTORIAL HepG2 Assay for human cAMP Responsive Element (CRE) binding protein 3 (AID 2282926); conditions: HepG2 CRE cis-reporter, Attagene multiplexed mRNA; actives raise or lower the signal
In short: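 Transfected HepG2 were treated for 24 hours, then RNA was extracted and reporter cDNA amplified with sequence-specific primers. Labelled fragments were separated by capillary electrophoresis, and the CRE signal was fitted bidirectionally with DMSO as baseline.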

[20] = ATG_BRE_CIS: Attagene CIS-FACTORIAL HepG2 Assay for human Bone Morphogenetic Protein (BMP) Response Element (BRE) (AID 2282933); conditions: HepG2 BMP response element reporter, Attagene transcription factor profiling; actives raise or lower the signal
In short: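 Fluorescence-labelled reporter cDNA fragments, separated by capillary electrophoresis, gave the signal for this component of a 52-readout multiplex. HepG2 cells were transfected, exposed to chemicals for 24 h, and compared with DMSO using bidirectional fitting.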

Measured: AC50

CC(C)c1ccc(C(=O)N=C(N)N)cc1S(C)(=O)=O
not listed: [18] | [19] | [20]
inactive: all other assays above

CCCCOC(=O)CCCCCCCCC(=O)OCCCC
active: [13] 144 µM
not listed: [11] | [20]
inactive: all other assays above

COc1cccc2c1C(=O)c1c(O)c3c(c(O)c1C2=O)C[C@@](O)(C(=O)CO)C[C@@H]3O[C@H]1C[C@H](N)[C@H](O)[C@H](C)O1
inactive: [3] | [19] | [11] | [14] | [20] | [17]
active: [1] 65.3 nM | [2] 1.48 µM | [4] 1.37 µM | [5] 700 nM | [6] 3.17 µM | [7] 17.6 µM | [8] 8.8 µM | [9] 177 nM | [12] 1.19 µM | [13] 0.957 µM | [15] 2.15 µM | [16] 3.75 µM

COC(=O)c1ccc(O)cc1
not listed: [10] | [19] | [20]
inactive: all other assays above

Clc1cc(Cl)c(Cl)cc1Cl
not listed: [10] | [18] | [19]
inactive: all other assays above

Cc1c(C(=O)O)c(O)cc2c1C(=O)c1c(O)c([C@@H]3O[C@H](CO)[C@@H](O)[C@H](O)[C@H]3O)c(O)c(O)c1C2=O
active: [3] 40.9 µM
inactive: all other assays above

CCCCCCCCCCC
not listed: [10] | [11] | [20]
inactive: all other assays above
